This passage reports Potency results from PubChem BioAssay AID720519 (National Center for Advancing Translational Sciences (NCATS), 2013).

Results filed as inconclusive are left out. Where a call stands in place of a potency, no number is given. Calls of active or inactive are those of the source. Calls follow the shape of the dose curve; as a rule, active = well fitted activation curve with a large enough effect; inconclusive = small, poorly fitted or top-dose-only effect; inactive = flat fitted curve, though single readings scatter.

A short description of the experiment: qHTS for Inhibitors of Cell Surface uPA Generation: Confirmatory Assay for Cherry-picked Compounds. Particulars: cell surface uPA activity generation, qHTS confirmation; series mostly up to 115 µM. In short, it runs like this: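 RAW 264.7 cells at 4000/well, incubated overnight, then treated with compounds. After 24 h at 37 C, viability was read by ATPlite luminescence. An increase in signal indicates blocked uPA-dependent LF entry.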
Background: qHTS replaces the single test concentration by a dilution series.
Take `CN1CC[C@]23c4ccccc4N[C@H]1[C@]21CCN(C)[C@H]3Nc2ccccc21`: the Potency result is “inactive”. Then `CCOC(=O)CN1C(=O)N[C@@H](c2ccccc2)C(C(C)=O)=C1C`, with “inactive”; and `Cc1nn(CC(=O)OCC(=O)NC(C)c2ccccc2)c(C)c1[N+](=O)[O-]` (configuration not stated), with “inactive”. Take `CCC(=O)N(Cc1cc2ccc(C)cc2[nH]c1=O)c1ccccc1OC`: the Potency result was “inactive”. In the case of `Cc1ccnc(N2CCN(C(=O)CSc3nc4ccccc4nc3N3CCC(C)CC3)CC2)c1`, the Potency result is “inactive”.

For the compound `O=C(Nc1ccc(S(=O)(=O)N2CCOCC2)cc1)c1cc(-c2ccccc2O)n[nH]1`, the Potency entry is “inactive”. As for `COc1ccc(NS(=O)(=O)c2cc3c(cc2C)NC(=O)CO3)c(OC)c1`, the entry is “inactive”; as for `O=C(Nc1cccc(-c2nn[nH]n2)c1)c1ccc(Cl)s1`, “inactive”; as for `CCOC(=O)C1(CC2CCCCO2)CCN(Cc2nccn2-c2cccc(C)c2)CC1` (configuration not stated), “inactive”. As to `O=C(NCCN1CCOCC1)c1ccccc1Cl`, the Potency entry is “inactive”. With `CCOC(=O)c1cc(-c2ccccc2C)n(CC2CC(c3ccc(OC)cc3)=NO2)n1` (configuration not stated), the Potency entry is “inactive”. As for `COC(=O)C1C(=O)c2c([nH]c(C(=O)OC3CCCCC3)c2C)CC1C` (configuration not stated), the Potency entry was “inactive”. Regarding `COc1ccc(N2CC(C(=O)Nc3nnc(SCCC4OCCO4)s3)CC2=O)cc1` (configuration not stated), the Potency result was “inactive”. Take `COc1ccc(/C(C)=N/N2CCOCC2)c(O)c1`: the Potency entry is “inactive”. Regarding `COc1cc2c(cc1OC)CN(C(=O)c1ccc(-c3ccccc3)cc1)CC2`, the Potency result was “inactive”. In the case of `N#CCCN(C(=O)COC(=O)c1ccc2c(c1)NC(=O)CS2)c1ccc2c(c1)OCCO2`, the Potency entry is “inactive”. Then `COc1ccc(CNCCC2(C(C)C)CCOC(C)(C)C2)cc1` (configuration not stated), with “inactive”.
